SMILES strings stand for the structures. The source made the active and inactive calls. How the source made its calls: active means hit-call score of the fitted dose curve at least 0.9, where 1 is the maximum; inactive means score below 0.9.

The results in this text go back to PubChem BioAssay (EPA / NIEHS).

What all share (settings): mRNA level, 48 h; actives raise or lower the signal
Read-out in assay [1]: Glutathione S-transferase M3 (GSTM3), GSTM3 (gene 2947)
Description: LTEA_HepaRG_GSTM3: Life Technologies and Expression Analysis (LTEA) Assay for Glutathione S-transferase M3 (GSTM3) using HepaRG (AID 2283501). The method, boiled down:
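qRT-PCR read-out of GSTM3 transcript, normalized to three housekeeping genes, from human HepaRG cells after 48 h chemical exposure. Eight-point half-log series, top 100 uM, 0.5% DMSO vehicle; gain or loss fitted relative to DMSO baseline.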

Read-out in assay [2]: Heat shock 70 kDa protein 1 (HSPA1A), gene 3303
The experiment in a line: LTEA_HepaRG_HSPA1A: Life Technologies and Expression Analysis (LTEA) Assay for Heat shock 70 kDa protein 1 (HSPA1A) using HepaRG (AID 2283502). The method, boiled down:
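HSPA1A expression measured by qRT-PCR with ACTB/GAPDH/POLR2A normalization; curves fitted in both directions relative to DMSO vehicle. Exposure: 48 h in HepaRG cells, duplicate 8-point half-log series from 100 uM, 0.5% DMSO, serum-free induction medium.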

Read-out in another assay: HGF (gene 3082)
Description: LTEA_HepaRG_HGF: Life Technologies and Expression Analysis (LTEA) Assay for Hepatocyte Growth Facto (HGF) using HepaRG (AID 2283505). Summed up:
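HepaRG, 48 h dosing, 8-pt half-log series from 100 uM in 0.5% DMSO, duplicates. Readout: TaqMan qRT-PCR of HGF mRNA, housekeeping-normalized; bidirectional curve fit vs DMSO baseline.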

Read-out in assay [3]: Insulin Like Growth Factor 1 (IGF1), IGF1 (gene 3479)
The experiment in a line: LTEA_HepaRG_IGF1: Life Technologies and Expression Analysis (LTEA) Assay for Insulin Like Growth Factor 1 (IGF1) using HepaRG (AID 2283506). Summed up: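 Expression measured by TaqMan qRT-PCR on a Fluidigm array, with three housekeeping genes for normalisation, after 48 h treatment of HepaRG cells. Top concentration 100 uM with half-log steps, 0.5% DMSO vehicle, bidirectional fit.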

Read-out in assay [4]: Intercellular Adhesion Molecule 1 (ICAM1), ICAM1 (gene 3383)
Description: LTEA_HepaRG_ICAM1: Life Technologies and Expression Analysis (LTEA) Assay for Intercellular Adhesion Molecule 1 (ICAM1) using HepaRG (AID 2283507). Summed up:
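HepaRG, 48 h exposure, 8-pt half-log series from 100 uM, 0.5% DMSO vehicle, duplicates. Readout: TaqMan qRT-PCR mRNA, housekeeping-normalized (ACTB/GAPDH/POLR2A). Bidirectional curve fit vs DMSO baseline.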

Read-out in assay [5]: Insulin-like growth factor-binding protein 1 (IGFBP1), IGFBP1 (gene 3484)
Description: LTEA_HepaRG_IGFBP1: Life Technologies and Expression Analysis (LTEA) Assay for Insulin-like growth factor-binding protein 1 (IGFBP1) using HepaRG (AID 2283508). Summed up: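 qRT-PCR mRNA read-out (TaqMan, Fluidigm array), normalised to three housekeeping genes; HepaRG cells, 48 h exposure, 8-pt half-log series from 100 uM, 0.5% DMSO vehicle; bidirectional curve fit vs DMSO baseline.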

Read-out in assay [6]: Interleukin 6 (IL6), IL6 (gene 3569)
Description: LTEA_HepaRG_IL6: Life Technologies and Expression Analysis (LTEA) Assay for Interleukin 6 (IL6) using HepaRG (AID 2283509). Summed up:
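Changes in IL6 mRNA, up or down relative to 0.5% DMSO controls, were derived from concentration-response curves in human HepaRG cells treated for 48 h at up to 100 uM, with ACTB, GAPDH and POLR2A as normalizers.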

Read-out in assay [7]: Interleukin 6 Receptor (IL6R), IL6R (gene 3570)
Description: LTEA_HepaRG_IL6R: Life Technologies and Expression Analysis (LTEA) Assay for Interleukin 6 Receptor (IL6R) using HepaRG (AID 2283510). The method, boiled down: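 IL6R transcript level by qRT-PCR after 48 h chemical exposure (8-point, half-log, max 100 uM, 0.5% DMSO vehicle) of HepaRG cells in serum-free induction medium. Normalized to three housekeeping genes; curves fitted in both directions relative to DMSO.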

Read-out in assay [8]: Potassium channel subfamily K member 1 (KCNK1), KCNK1 (gene 3775)
Description: LTEA_HepaRG_KCNK1: Life Technologies and Expression Analysis (LTEA) Assay for Potassium channel subfamily K member 1 (KCNK1) using HepaRG (AID 2283511). The method, boiled down: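 Human HepaRG cultures receive test chemicals for 48 h in 0.5% DMSO, top concentration 100 uM with half-log dilutions. Induction or suppression of KCNK1 mRNA relative to DMSO is derived by bidirectional fitting of qRT-PCR data.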

Read-out in assay [9]: Keratin 19 (KRT19), KRT19 (gene 3880)
Description: LTEA_HepaRG_KRT19: Life Technologies and Expression Analysis (LTEA) Assay for Keratin 19 (KRT19) using HepaRG (AID 2283512). Summed up: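 HepaRG, 48 h chemical exposure, 8-pt half-log CRC from 100 uM, 0.5% DMSO vehicle, duplicates. Readout: TaqMan qRT-PCR of KRT19 mRNA, housekeeping-normalized (ACTB/GAPDH/POLR2A). Bidirectional fit vs DMSO baseline.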

Read-out in assay [10]: JUN Transcription Factor, JUN (gene 3725)
The experiment in a line: LTEA_HepaRG_JUN: Life Technologies and Expression Analysis (LTEA) Assay for JUN Transcription Factor using HepaRG (AID 2283513). Summed up: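 mRNA measured by TaqMan qRT-PCR after 48 h chemical exposure of HepaRG cultures; normalization to three housekeeping genes. Duplicate eight-point half-log curves from 100 uM in 0.5% DMSO; gain or loss fitted against DMSO baseline.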

Read-out in assay [11]: MicroRNA 122 (MIR122), gene 406906
Description: LTEA_HepaRG_MIR122: Life Technologies and Expression Analysis (LTEA) Assay for MicroRNA 122 (MIR122) using HepaRG (AID 2283516). Further: the transcript read is the microRNA miR-122. The method, boiled down: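 Expression measured by microfluidic qRT-PCR with three housekeeping genes for normalisation, after 48 h treatment of HepaRG cultures. Eight concentrations (top 100 uM, half-log steps, 0.5% DMSO vehicle) in duplicate; gain or loss fitted relative to vehicle.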

Read-out in assay [12]: matrix metalloproteinase-10 (MMP10), MMP10 (gene 4319)
The experiment in a line: LTEA_HepaRG_MMP10: Life Technologies and Expression Analysis (LTEA) Assay for matrix metalloproteinase-10 (MMP10) using HepaRG (AID 2283517). Summed up:
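In differentiated HepaRG cultures kept in 0.5% DMSO, test chemicals act for 48 h over an eight-point range with a top dose of 100 uM. Expression is then quantified by TaqMan RT-PCR against ACTB, GAPDH and POLR2A.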

Read-out in a further assay: MYC, MYC (gene 4609)
The experiment in a line: LTEA_HepaRG_MYC: Life Technologies and Expression Analysis (LTEA) Assay for MYC using HepaRG (AID 2283518). The method, boiled down:
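qRT-PCR read-out of MYC transcript (Fluidigm TaqMan, housekeeping-normalized) after 48 h chemical exposure of HepaRG cells; eight concentrations, top 100 uM, half-log steps. Bidirectional curve fitting against 0.5% DMSO vehicle baseline.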

Read-out in assay [13]: matrix metalloproteinase-3 (MMP3), MMP3 (gene 4314)
The experiment in a line: LTEA_HepaRG_MMP3: Life Technologies and Expression Analysis (LTEA) Assay for matrix metalloproteinase-3 (MMP3) using HepaRG (AID 2283519). Summed up: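 Human liver HepaRG cultures received chemicals (top concentration 100 uM, 0.5% DMSO) for 48 h in duplicate. MMP3 mRNA induction or loss was then assessed via TaqMan qRT-PCR with housekeeping-gene normalisation.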

Read-out in assay [14]: Paternally Expressed 10 (PEG10), PEG10 (gene 23089)
Description: LTEA_HepaRG_PEG10: Life Technologies and Expression Analysis (LTEA) Assay for Paternally Expressed 10 (PEG10) using HepaRG (AID 2283520). The method, boiled down:
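PEG10 transcript measured by Fluidigm qRT-PCR, normalized to three housekeeping genes, in HepaRG cells treated 48 h (highest 100 uM, half-log steps, 0.5% DMSO vehicle). Cells plated 48 h before switching to serum-free induction medium.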

Read-out in assay [15]: Hypoxia-inducible factor 1-alpha (Homo sapiens) (UniProt Q16665)
The experiment in a line: LTEA_HepaRG_HIF1A: Life Technologies and Expression Analysis (LTEA) Assay for Hypoxia-inducible factor 1 (HIF1A) Trancription factor using HepaRG (AID 2283503). The method, boiled down: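 HIF1A transcript level read by qRT-PCR (ACTB, GAPDH, POLR2A normalization) after 48 h chemical exposure of HepaRG cultures. Eight half-log concentrations, top 100 uM, 0.5% DMSO vehicle, duplicates; bidirectional curve fit against DMSO baseline.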

Read-out in assay [16]: 3-Hydroxy-3-Methylglutaryl-CoA Synthase 2 (HMGCS2), HMGCS2 (gene 3158)
The experiment in a line: LTEA_HepaRG_HMGCS2: Life Technologies and Expression Analysis (LTEA) Assay for 3-Hydroxy-3-Methylglutaryl-CoA Synthase 2 (HMGCS2) using HepaRG (AID 2283504). The method, boiled down:
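qRT-PCR read-out of HMGCS2 transcript, normalised to three housekeeping genes, in HepaRG cells after 48 h chemical exposure. Eight-point curves from 100 uM, half-log dilutions, 0.5% DMSO vehicle; gain or loss fitted relative to DMSO baseline.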

Hypoxia-inducible factor 1-alpha (Homo sapiens), sequence (Q16665 whole entry, looked up): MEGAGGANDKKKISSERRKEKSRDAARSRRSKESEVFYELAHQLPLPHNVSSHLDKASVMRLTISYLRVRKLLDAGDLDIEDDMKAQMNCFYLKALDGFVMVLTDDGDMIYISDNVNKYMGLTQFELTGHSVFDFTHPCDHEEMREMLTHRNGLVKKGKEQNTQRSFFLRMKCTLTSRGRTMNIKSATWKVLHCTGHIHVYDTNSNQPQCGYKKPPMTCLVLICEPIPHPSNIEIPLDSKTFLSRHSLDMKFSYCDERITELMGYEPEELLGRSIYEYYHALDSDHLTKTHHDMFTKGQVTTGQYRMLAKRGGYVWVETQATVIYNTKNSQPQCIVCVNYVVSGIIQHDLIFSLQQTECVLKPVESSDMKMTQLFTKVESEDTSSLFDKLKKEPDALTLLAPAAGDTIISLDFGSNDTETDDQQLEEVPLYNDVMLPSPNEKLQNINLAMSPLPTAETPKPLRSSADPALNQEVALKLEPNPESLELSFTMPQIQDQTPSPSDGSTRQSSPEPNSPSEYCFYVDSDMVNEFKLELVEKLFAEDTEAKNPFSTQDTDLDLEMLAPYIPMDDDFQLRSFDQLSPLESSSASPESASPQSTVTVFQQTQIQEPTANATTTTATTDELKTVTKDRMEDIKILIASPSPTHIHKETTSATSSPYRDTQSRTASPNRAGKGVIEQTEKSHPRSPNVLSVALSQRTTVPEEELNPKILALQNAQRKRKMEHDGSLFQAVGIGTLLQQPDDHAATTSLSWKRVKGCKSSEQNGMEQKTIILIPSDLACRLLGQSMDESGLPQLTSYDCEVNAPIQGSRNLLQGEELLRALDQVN

Take `O=P(Oc1ccccc1)(Oc1ccccc1)Oc1ccccc1`: the call (in assay [1]; in [2]; with HGF (gene 3082); in assay [4]; in assay [6]; in [7]) was inactive. Besides, the outcome was “inactive” in [8]; “inactive” in assay [10]; “inactive” in [11]; “inactive” in [12]; “inactive” in the assay with MYC, MYC (gene 4609); “inactive” in assay [13]. For the same compound, the call in assay [14] was inactive. The AC50 in assay [3] was 4.15 µM (active); in assay [5], 37.8 µM (active); in assay [9], 0.981 µM (active).

`CCOc1ccc(C(C)(C)COCc2cccc(Oc3ccccc3)c2)cc1`: the compound was classed as inactive (in [1]; in [2]; in [15]; in assay [16]; in the assay with HGF (gene 3082); in assay [4]). Further, the call in assay [5], in assay [6], in [7], in [8], in assay [9] and in [10] was inactive. The outcome in assay [11] is “inactive”; in assay [12], “inactive”; with MYC, MYC (gene 4609), “inactive”; in assay [13], “inactive”; in [14], “inactive”. Also, the AC50 in assay [3] is 12.4 µM (active).

Take `CCCCN(CCCC)N=O`: the call (in assay [1]; in [2]; in [15]; in assay [16]; in the assay with HGF (gene 3082); in assay [3]) was inactive. The compound was classed as inactive in assay [4], in assay [5], in assay [6], in [7], in assay [8] and in assay [9]. In addition, the outcome in assay [10] is “inactive”; in [11] it was “inactive”; in [12], “inactive”; with MYC, MYC (gene 4609), “inactive”; in [13] it was “inactive”; in assay [14], “inactive”.

For the compound `CSC(C)(C)C=NO`, the compound was called inactive (in assay [1]; in [2]; in assay [15]; in [16]; with HGF (gene 3082); in assay [3]). The compound was classed as inactive in assay [4], in assay [5], in assay [6], in assay [8], in assay [9] and in assay [10]. The outcome in [11] was “inactive”; in [12], “inactive”; with MYC, MYC (gene 4609), “inactive”; in assay [13] it was “inactive”; in assay [14], “inactive”.

`ClC(Cl)c1ccccc1`: the compound was called inactive (in assay [1]; in assay [2]; in assay [15]; in assay [16]; in the assay with HGF (gene 3082); in assay [3]). Besides, the compound was called inactive in [4], in [5], in assay [6], in assay [7], in assay [8] and in [9]. Further, the outcome was “inactive” in assay [10]; “inactive” in assay [11]; “inactive” in assay [12]; “inactive” in the assay with MYC, MYC (gene 4609); “inactive” in assay [13]; “inactive” in [14].

Take `CCN(CC)c1ccccc1`: the outcome (in assay [1]; in assay [2]; in assay [15]; in assay [16]; with HGF (gene 3082); in assay [3]) was inactive. Also, the compound was called inactive in assay [4], in assay [5], in assay [6], in assay [7], in assay [8] and in assay [9]. Moreover, the outcome in assay [10] was “inactive”; in [11], “inactive”; in assay [12], “inactive”; in the assay with MYC, MYC (gene 4609), “inactive”; in assay [13], “inactive”; in assay [14], “inactive”.

One may read the AC50 as the midpoint of the concentration-response curve, whichever way the signal moves.
